Assay results from PubChem BioAssay (NCATS).
Results filed as inconclusive are left out. A structure can be active in one record and inactive in another. Activity calls are given as the source filed them. Unless noted, calls come from the whole dose curve; as a rule, active = well fitted curve in the direction sought with a large enough effect; inconclusive = small, poorly fitted or top-dose-only effect, or another doubt; inactive = no such curve, though single readings can be large; an effect the other way counts as inactive or inconclusive.

How the values were obtained:
[1] = biological target: Glucocorticoid receptor (Homo sapiens) (UniProt P04150); test: GR-GFP Redistribution (AID 450;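 active = compounds whose dose series gives a full or clear partial fitted curve of increased nuclear translocation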; note: potency is the fitted concentration of half-maximal effect); settings: U2OS GR-GFP nuclear translocation, laser cytometry, 2 h
[2] = biological target: Glucocorticoid receptor (Homo sapiens) (UniProt P04150); test: GR-EFC Redistribution (AID 451; calls by dose curve; note: potency is the fitted concentration of half-maximal effect); settings: CHO-K1 GR-EFC translocation, beta-gal luminescence, 2 h
Method in brief: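 Translocation of GR-ED fusion to nuclear EA restores b-gal, read by luminescence after 1 h room-temperature detection. Engineered CHO-K1 biosensor cells, 1,000/well, exposed 2 h at 37 C to titrations up to 46 uM final.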

[3] = biological target: DNA dC->dU-editing enzyme APOBEC-3G (Homo sapiens) (UniProt Q9HC16); test: qHTS for inhibitors of Vif-A3G interactions: Validation (AID 588379); note: potency is the fitted concentration of half-maximal effect; for activity change, negative = inhibition: 0% is about no effect
Method in brief: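 HeLa cells stably expressing Vif and A3G-eYFP, 700 cells/well, incubated overnight at 37 deg C, then exposed to compound overnight at 37 deg C. Inhibition of Vif-mediated degradation read as increased yellow fluorescence (Ex 488/Em 500-530) by laser-scanning cytometry.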

[4] = Primary qHTS for small molecule stabilizers of the endoplasmic reticulum resident proteome: Secreted ER Calcium Modulated Protein (SERCaMP) assay (AID 1508630); note: % is set by controls: 0 for no effect and ±100 for the full control effect
Method in brief: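 GLuc-SERCaMP-expressing SH-SY5Y cells, pretreated 16 h with compound, are challenged with thapsigargin to empty ER calcium stores; after 4 h, coelenterazine is added directly to the medium and luminescence is imaged.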

[5] = biological target: Rap guanine nucleotide exchange factor 3 (Homo sapiens) (UniProt O95398); test: Confirmatory qHTS for antagonist of cAMP-regulated guanine nucleotide exchange factor 3 (EPAC1) (AID 1645880);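 note: plate controls were DMSO only for no effect and full effect of the ATA control for full effect; nearly all actives have a fitted effect of over 55% in size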
Method in brief: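 Nucleotide exchange uses 100 nM EPAC1, 250 nM RAP1B-BODIPY-GDP and 50 uM GDP, with compounds in a concentration-titration series. After 5 min at room temperature, fluorescence (480 nm ex/540 nm em) is read every 5 min for 30 min. Data are normalized to control ATA and DMSO.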

[6] = biological target: Rap guanine nucleotide exchange factor 3 (Homo sapiens) (UniProt O95398); test: Confirmatory qHTS for agonist of cAMP-regulated guanine nucleotide exchange factor 3 (EPAC1) (AID 1645881);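 note: EPAC1 catalysed release of BODIPY-GDP from Rap1B seen as fluorescence loss; 100% = effect of cAMP agonist control; nearly all actives have a fitted effect of over 75% in size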
[7] = biological target: Rap guanine nucleotide exchange factor 4 (Homo sapiens) (UniProt Q8WZA2); test: Confirmatory qHTS for agonist of cAMP-regulated guanine nucleotide exchange factor 4 (EPAC2) (AID 1645884);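 note: nucleotide exchange releases bodipy-GDP from Rap1 and this lowers its fluorescence; % is set by controls: 0 for no effect and ±100 for the full control effect; nearly all actives have a fitted effect of over 65% in size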
[8] = biological target: Rap guanine nucleotide exchange factor 4 (Homo sapiens) (UniProt Q8WZA2); test: Confirmatory qHTS for antagonist of cAMP-regulated guanine nucleotide exchange factor 4 (EPAC2) (AID 1645885); note: % is set by controls: 0 for no effect and ±100 for the full control effect; nearly all actives have a fitted effect of over 25% in size
[9] = qHTS for Inhibitors of Plasmodium falciparum (DD2) proliferation (AID 504314);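 note: parasite DNA measured by SYBR Green fluorescence after red cell lysis; plate controls were DMSO vehicle for no effect and artemisinin wells for full effect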
Method in brief: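 Quantitative HTS growth inhibition: SYBR Green I binding to parasite DNA after 72 h drug exposure of infected erythrocytes (0.3% parasitemia, 2.5% hematocrit). Signals normalized per plate to inhibitor and vehicle wells.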

[10] = qHTS for Inhibitors of Plasmodium falciparum (7G8) proliferation (AID 504316);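 note: 0% = DMSO vehicle and -100% = 0.29 µM artemisinin full kill; nearly all actives have a fitted effect of over 65% in size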
Method in brief: (§1)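 Erythrocytes infected with P. falciparum line (0.3% parasitemia, 2.5% hematocrit final) incubated with compounds 72 h at 37 °C, 5% CO2; SYBR Green lysis buffer added, fluorescence read next day. Normalized to 0.29 uM artemisinin and DMSO.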

[11] = qHTS for Inhibitors of Plasmodium falciparum (HB3) proliferation (AID 504318); note: nearly all actives have a fitted effect of over 60% in size; note: potency is the fitted concentration of half-maximal effect;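 for activity change, negative = inhibition: 0% = DMSO vehicle and -100% = artemisinin control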
Method in brief: as §1

[12] = qHTS for Inhibitors of Plasmodium falciparum (CP250) proliferation (AID 504320);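 note: plate controls were DMSO vehicle for no effect and 0.29 µM artemisinin control for full effect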
Method in brief: as §1

[13] = AP1 Signaling Pathway (AID 357; active = well fitted curve in either direction with a large enough effect, not every such curve was filed as active;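 note: ME-180 reporter cells stimulated with EGF at its EC50 level; % is set by controls: 0 for no effect and ±100 for the full control effect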)
Method in brief: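 Beta-lactamase reporter under AP-1 response element, ME-180 background. Stimulus: EC50 EGF. Compound exposure 5 h, 37 °C. Detection: CCF4, 2.5 h RT, 460/530 nm. Values: AC50 from titration.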

[14] = biological target: Cytochrome P450 1A2 (Homo sapiens) (UniProt P05177); test: p450-cyp1a2 (AID 410; calls by dose curve; note: potency is the fitted concentration of half-maximal effect;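 for activity change, negative = inhibition: -100% = full effect of reference inhibitor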)
Method in brief: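 20nM CYP1A2 with 100uM Luciferin-ME (at Km) in 100mM KPO4; compound preincubated 10 min, NADPH regeneration added, 60 min at room temperature. Luciferin quantified by luminescence after detection reagent; normalized to 57 uM furafylline.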

[15] = NFAT Signaling Pathway (AID 444; active = well fitted curve in either direction with a large enough effect, not every such curve was filed as active;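 note: carbachol stimulus at about its EC50 of 1 µM final; % is set by controls: 0 for no effect and ±100 for the full control effect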); settings: Jurkat NFAT-bla M1, carbachol, beta-lactamase ratio, 5 h; at 38 µM (top of the series)
Method in brief: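 Read-out: CCF4 FRET ratio (460 nm/530 nm) after 1 h RT dye loading, used for %activity and AC50 from titration series. Cells: Jurkat NFAT-β-lactamase/M1 line, treated with compound plus 1 uM carbachol for 5 h, 37 °C.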

[16] = Stat Signaling Pathway (AID 446; active = well fitted curve in either direction with a large enough effect, not every such curve was filed as active;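 note: ME-180 cervical cancer cells given 40 pM IL-6 alongside compound; SIE-controlled beta-lactamase reporter measured as 460/530 nm FRET emission ratio; % is set by controls: 0 for no effect and ±100 for the full control effect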)
Method in brief: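 Screening format detects activators and inhibitors alike: ME-180 SIE-bla cells stimulated at 40 pM IL-6 for 5 hrs with compound, then dual-emission beta-lactamase read at 405 nm excitation.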

[17] = biological target: Mitogen-activated protein kinase 10 (Mus musculus) (UniProt Q61831); test: JNK3 AlphaScreen Assay (AID 530; active = well fitted curve in either direction with a large enough effect, not every such curve was filed as active)
Method in brief: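 Compound titrations were preincubated 15 minutes at room temperature with substrate, antibody and pre-activated JNK3-containing HepG2 lysate. Reactions were started with 10 uM ATP and stopped with EDTA-containing bead buffer for AlphaScreen detection.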

[18] = biological target: 3',5'-cyclic-AMP phosphodiesterase 4B (Homo sapiens) (UniProt Q07343); test: qHTS Assay for Inhibitors of PDE-IV (AID 607; active = well fitted activation curve with a large enough effect in the main read-out, with a control signal flat, not every such curve was filed as active; note: % of control where 0% means no effect)
Method in brief: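 The readout is membrane depolarisation from a cAMP-sensing CNG channel, detected with a potential dye at ex 535/em 590. Cells were HEK293-derived (endogenous PDE-IV) at 1000 cells/well, titrated up to 22.9 uM final.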

[19] = biological target: Guanine nucleotide-binding protein G(i) subunit alpha-1 (Homo sapiens) (UniProt P63096); test: qHTS Assay for Inhibitors of RGS12 GoLoco Motif Activity (Green Fluorophore) (AID 879);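 note: 0% = labeled peptide with Gαi1 and full inhibition = labeled peptide alone without protein; negative values mean loss of peptide binding seen as reduced polarization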
Method in brief: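 Fluorescence polarization assay: 50 nM Gαi1 with 10 nM FITC-labeled RGS12 GoLoco peptide in 10 mM Tris pH 7.5, 150 mM NaCl, 0.1 mM GDP, 0.05% NP40, 10 min at room temperature with compound.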

[20] = biological target: Cytochrome P450 2C9 (Homo sapiens) (UniProt P11712); test: qHTS Assay for Inhibitors and Substrates of Cytochrome P450 2C9 (AID 883); note: potency is the fitted concentration of half-maximal effect; nearly all actives have a fitted effect of over 60% in size
Method in brief: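 Inhibition of CYP2C9 is scored as loss of luminescence, with 57uM sulphaphenazole defining 100% inhibition. Substrate Luciferin-H is used at 100uM, equal to its KM; enzyme at 10nM in 25mM KPO4, 60 min at 37C with NADPH regeneration.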

[21] = biological target: Cytochrome P450 3A4 (Homo sapiens) (UniProt P08684); test: qHTS Assay for Activators of Cytochrome P450 3A4 (AID 885); note: nearly all actives have a fitted effect of over 65% in size
Method in brief: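 Steps: enzyme/substrate mix dispensed; compound added, 10 min RT; NADPH regeneration solution added, 60 min RT; luciferin detection buffer stops reaction; 20 min later luminescence measured.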

[22] = biological target: Cytochrome P450 2C19 (Homo sapiens) (UniProt P33261); test: qHTS Assay for Inhibitors and Substrates of Cytochrome P450 2C19 (AID 899); note: potency is the fitted concentration of half-maximal effect; nearly all actives have a fitted effect of over 60% in size
Method in brief: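 5nM enzyme + 10uM Luciferin-H EGE (=KM), 50mM KPO4; cpd pin-transferred, 10 min 37C; NADPH regen, 60 min 37C; stopped w/ luciferin detection reagent, 20 min; luminescence. Normalized to 57uM ketoconazole (AC100).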

[23] = qHTS Assay for Identification of Small Molecule Agonists for Thrombopoietin (TPO) Signaling Pathway (AID 917); note: % is set by controls: 0 for no effect and ±100 for the full control effect
Method in brief: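 IL-3-dependent murine pro-B Ba/F3 cells, stably transfected with human TPO receptor and GpIIb-promoter luciferase, are incubated 24 hrs at 37 C with test compound and 26 pM TPO; luciferase signal is read after 10 min at room temperature.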

[24] = biological target: Muscarinic acetylcholine receptor M1 (Rattus norvegicus) (UniProt P08482); test: qHTS Assay for Antagonists of Acetylcholine Muscarinic M1 Receptor: Measurement of IP-One Response (AID 944); note: potency is the fitted concentration of half-maximal effect; nearly all actives have a fitted effect of over 75% in size
Method in brief: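 CHO cells stably expressing rat M1, pretreated 10 min with compound, then stimulated 30 min with carbachol at EC80 (200 nM) in LiCl-containing buffer pH 7.4; IP1 accumulation read by HTRF competition (665/620 nm).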

[25] = biological target: Pyruvate kinase (Leishmania mexicana) (UniProt Q27686); test: qHTS Validation Assay for Inhibitors of Leishmania Mexicana Pyruvate Kinase (AID 945);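 note: 0% = DMSO only neutral control wells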
Method in brief: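 Read-out: luminescence from PKLight stop/detection reagent, data normalized to DMSO. Reaction: 0.2 nM E451W LmPYK, 0.5 mM PEP, 0.1 mM ADP, pH 7.2, 1 h room temperature.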

[26] = biological target: Pyruvate kinase PKM (Homo sapiens) (UniProt P14618); test: qHTS Assay for Activators of Human Muscle Pyruvate Kinase (AID 954; active = well fitted curve in the direction sought with a large enough effect, not every such curve was filed as active;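 note: 0% = uninhibited enzyme and -100% = no enzyme or full thiadiazolimine inhibition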)
Method in brief: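 Reaction: 0.1 nM purified PKM2 with 0.5 mM phosphoenolpyruvate and 0.1 mM ADP, room temperature, 1 h. Readout: luciferase-based ATP luminescence after stop reagent. Activators judged against a 0.3 nM enzyme column.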

[27] = biological target: Alpha-galactosidase (Coffea arabica) (UniProt Q42656); test: Counterscreen for Glucocerebrosidase Inhibitors: qHTS Assay for Coffee Bean alpha-Galactosidase at pH 4.5 (AID 957);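 note: plate controls were enzyme alone for no effect and no enzyme for full effect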
Method in brief: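 Coffee bean enzyme (2 nM) with 80 uM 4-methylumbelliferyl alpha-D-galactopyranoside in 50 mM citric acid, 0.005% Tween-20, pH 4.5, 20 min at room temperature; compounds 0.7 nM–77 uM. Stopped at pH 10, fluorescence 365/440 nm; AC50 from Hill fits.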

[28] = biological target: Alpha-galactosidase A (Homo sapiens) (UniProt P06280); test: Counterscreen for Glucocerebrosidase Inhibitors: qHTS Assay for Human alpha-Galactosidase at pH 4.5 (AID 992); note: 0% is about no effect
Method in brief: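 Concentration-response curves (0.7 nM to 77 uM final) were modeled with the Hill equation to give AC50. Reactions: 2 nM enzyme, 80 uM fluorogenic alpha-galactoside, pH 4.5 citric acid buffer, 20 min, room temperature.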

[29] = biological target: alpha-glucosidase (Oryza sativa, rice) (UniProt Q653V4); test: Counterscreen for Glucocerebrosidase Inhibitors: qHTS Assay for Rice alpha-Glucosidase at pH 5.0 (AID 997);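 note: 0% = full activity with enzyme and -100% = basal without enzyme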
Method in brief: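 Rice alpha-glucosidase (4 nM final) with 400 uM 4-methylumbelliferyl-alpha-D-glucopyranoside in citrate buffer pH 5.0, 20 min at room temperature, stopped at pH 10; fluorescence 365/440 nm, compounds 0.7 nM–77 uM, AC50 from Hill fits.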

[30] = biological target: Alpha-galactosidase (Coffea arabica) (UniProt Q42656); test: Counterscreen for Glucocerebrosidase Inhibitors: qHTS Assay for Coffee Bean alpha-Galactosidase at pH 5.9 (AID 998);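 note: plate controls were uninhibited enzyme for no effect and no-enzyme basal signal for full effect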
Method in brief: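 Compounds were titrated from 0.7 nM to 77 uM against green coffee bean alpha-galactosidase (2 nM) using 80 uM fluorogenic 4-methylumbelliferyl substrate. After 20 min at room temperature, reactions were stopped at pH 10 and read by fluorescence.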

[31] = qHTS Assay for Lipid Storage Modulators (AID 1519; calls by dose curve); settings: Drosophila S3 cells, BODIPY lipid droplet/cell ratio, laser cytometry, cells loaded with oleic acid
Method in brief: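 Cells seeded at 5,000 per well were treated with compounds over a concentration series and loaded with oleic acid (400 uM, as added). Lipid droplet fluorescence (488 nm excitation, 500-530 nm channel) was read by laser-scanning cytometry and normalized to 20 uM Triacsin C.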

[32] = biological target: Ubiquitin carboxyl-terminal hydrolase 1 (Homo sapiens) (UniProt O94782); test: Inhibitors of USP1/UAF1: Pilot qHTS (AID 504865);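 note: rhodamine fluorescence freed from ubiquitin-rhodamine substrate followed over time; top concentration of the series differs between compounds; % is set by controls: 0 for no effect and ±100 for the full control effect; nearly all actives have a fitted effect of over 35% in size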
Method in brief: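 Enzyme-free wells gave the negative control, while test wells held 1nM USP1/UAF1 preincubated with compound for 15 min at room temperature. Ub-Rho at 150nM final started the reaction, and fluorescence at 480/540 nm was recorded kinetically.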

[33] = biological target: Cytochrome P450 2D6 (Homo sapiens) (UniProt P10635); test: qHTS Assay for Inhibitors and Substrates of Cytochrome P450 2D6 (AID 891); note: potency is the fitted concentration of half-maximal effect; nearly all actives have a fitted effect of over 60% in size
Method in brief: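 Human CYP2D6 (5 nM) with 30 uM Luciferin-ME EGE (at Km) in 100 mM KPO4, compound preincubated 10 min, then NADPH regeneration system for 60 min at room temperature. Luciferin read by luminescence; normalized to 1.43 uM quinidine.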

Sequence of Rap guanine nucleotide exchange factor 3 (Homo sapiens) (O95398 whole entry, looked up): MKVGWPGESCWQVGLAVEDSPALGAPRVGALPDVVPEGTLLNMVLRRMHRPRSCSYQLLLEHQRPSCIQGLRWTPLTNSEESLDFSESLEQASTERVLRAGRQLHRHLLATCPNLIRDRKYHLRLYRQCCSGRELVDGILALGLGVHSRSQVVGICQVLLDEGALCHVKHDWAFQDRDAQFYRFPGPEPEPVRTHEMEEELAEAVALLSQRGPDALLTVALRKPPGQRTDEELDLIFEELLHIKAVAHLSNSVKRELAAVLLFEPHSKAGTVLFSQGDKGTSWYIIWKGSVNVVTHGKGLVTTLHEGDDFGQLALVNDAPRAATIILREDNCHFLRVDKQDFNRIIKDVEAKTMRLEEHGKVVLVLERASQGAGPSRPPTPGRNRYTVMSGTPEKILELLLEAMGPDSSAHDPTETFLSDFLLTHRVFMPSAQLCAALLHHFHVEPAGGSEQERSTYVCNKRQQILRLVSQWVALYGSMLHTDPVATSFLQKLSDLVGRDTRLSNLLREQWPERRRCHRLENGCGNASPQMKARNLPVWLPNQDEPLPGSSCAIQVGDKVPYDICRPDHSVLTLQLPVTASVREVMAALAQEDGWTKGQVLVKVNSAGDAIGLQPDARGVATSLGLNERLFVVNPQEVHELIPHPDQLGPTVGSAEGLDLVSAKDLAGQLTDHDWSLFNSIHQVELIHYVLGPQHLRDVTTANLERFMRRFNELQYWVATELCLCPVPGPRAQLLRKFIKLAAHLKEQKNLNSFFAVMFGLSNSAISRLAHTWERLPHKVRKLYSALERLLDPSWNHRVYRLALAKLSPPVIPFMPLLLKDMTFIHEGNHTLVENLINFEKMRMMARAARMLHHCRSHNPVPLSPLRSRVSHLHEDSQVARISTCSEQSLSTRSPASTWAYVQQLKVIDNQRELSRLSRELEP
Sequence of DNA dC->dU-editing enzyme APOBEC-3G (Homo sapiens) (Q9HC16 whole entry, looked up): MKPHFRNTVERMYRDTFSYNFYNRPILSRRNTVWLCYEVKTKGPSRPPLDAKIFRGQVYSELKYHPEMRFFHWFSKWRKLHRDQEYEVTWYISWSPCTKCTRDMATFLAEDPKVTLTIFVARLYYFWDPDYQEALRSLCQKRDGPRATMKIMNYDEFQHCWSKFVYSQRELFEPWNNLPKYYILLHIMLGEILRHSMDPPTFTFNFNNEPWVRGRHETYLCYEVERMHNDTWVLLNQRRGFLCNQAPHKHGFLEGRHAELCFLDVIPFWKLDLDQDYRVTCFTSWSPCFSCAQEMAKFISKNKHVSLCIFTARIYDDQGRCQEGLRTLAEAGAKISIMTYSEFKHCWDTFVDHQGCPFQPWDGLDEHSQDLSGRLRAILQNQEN
Sequence of Glucocorticoid receptor (Homo sapiens) (P04150 whole entry, looked up, the tested form may be a part): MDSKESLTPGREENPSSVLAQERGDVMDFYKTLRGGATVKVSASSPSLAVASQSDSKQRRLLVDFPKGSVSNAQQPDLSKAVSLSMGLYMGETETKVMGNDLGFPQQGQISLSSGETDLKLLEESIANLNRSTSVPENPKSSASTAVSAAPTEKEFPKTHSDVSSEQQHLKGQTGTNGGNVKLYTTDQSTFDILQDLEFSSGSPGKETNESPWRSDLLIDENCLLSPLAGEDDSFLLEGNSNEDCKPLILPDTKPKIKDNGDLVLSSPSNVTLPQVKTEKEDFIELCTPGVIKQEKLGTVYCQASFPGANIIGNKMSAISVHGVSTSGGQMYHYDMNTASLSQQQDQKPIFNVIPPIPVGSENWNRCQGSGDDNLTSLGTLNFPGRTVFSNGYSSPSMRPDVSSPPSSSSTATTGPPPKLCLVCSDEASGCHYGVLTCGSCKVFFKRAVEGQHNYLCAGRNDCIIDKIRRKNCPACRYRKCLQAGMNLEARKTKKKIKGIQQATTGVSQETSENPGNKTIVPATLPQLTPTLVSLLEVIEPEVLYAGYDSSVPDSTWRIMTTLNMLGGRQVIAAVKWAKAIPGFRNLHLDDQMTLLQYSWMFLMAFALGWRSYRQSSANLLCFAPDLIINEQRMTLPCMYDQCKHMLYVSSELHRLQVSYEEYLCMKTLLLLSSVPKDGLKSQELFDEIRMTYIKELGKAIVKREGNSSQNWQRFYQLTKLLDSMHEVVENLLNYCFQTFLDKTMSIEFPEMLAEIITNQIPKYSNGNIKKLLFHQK
Sequence of Rap guanine nucleotide exchange factor 4 (Homo sapiens) (Q8WZA2 whole entry, looked up): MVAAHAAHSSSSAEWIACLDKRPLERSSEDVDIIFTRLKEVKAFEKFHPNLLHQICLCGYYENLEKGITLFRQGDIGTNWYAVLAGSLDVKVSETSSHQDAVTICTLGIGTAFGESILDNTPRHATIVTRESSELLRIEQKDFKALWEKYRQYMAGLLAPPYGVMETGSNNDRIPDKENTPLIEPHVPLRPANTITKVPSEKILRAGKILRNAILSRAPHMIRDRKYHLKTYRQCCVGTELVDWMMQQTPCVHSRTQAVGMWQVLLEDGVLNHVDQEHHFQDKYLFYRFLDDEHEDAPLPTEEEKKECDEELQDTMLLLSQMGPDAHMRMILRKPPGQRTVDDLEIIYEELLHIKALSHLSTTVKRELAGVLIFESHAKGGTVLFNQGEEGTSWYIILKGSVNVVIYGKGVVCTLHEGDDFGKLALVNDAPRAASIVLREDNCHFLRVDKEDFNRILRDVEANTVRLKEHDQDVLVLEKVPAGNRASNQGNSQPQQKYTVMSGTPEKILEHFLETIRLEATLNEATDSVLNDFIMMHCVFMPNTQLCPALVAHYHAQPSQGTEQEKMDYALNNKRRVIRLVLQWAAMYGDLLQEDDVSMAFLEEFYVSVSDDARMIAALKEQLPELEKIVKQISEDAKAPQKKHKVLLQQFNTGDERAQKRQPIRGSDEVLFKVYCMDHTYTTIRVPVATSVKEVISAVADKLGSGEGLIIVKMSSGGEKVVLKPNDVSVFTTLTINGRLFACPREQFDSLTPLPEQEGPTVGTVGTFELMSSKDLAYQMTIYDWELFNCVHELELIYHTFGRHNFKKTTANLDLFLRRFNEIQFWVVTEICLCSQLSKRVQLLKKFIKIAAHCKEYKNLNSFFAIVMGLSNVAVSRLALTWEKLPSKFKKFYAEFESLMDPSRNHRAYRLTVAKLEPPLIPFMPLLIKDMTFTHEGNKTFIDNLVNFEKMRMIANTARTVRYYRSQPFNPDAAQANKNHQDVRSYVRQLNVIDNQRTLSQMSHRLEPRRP
Sequence of Cytochrome P450 2C9 (Homo sapiens) (P11712 whole entry, looked up): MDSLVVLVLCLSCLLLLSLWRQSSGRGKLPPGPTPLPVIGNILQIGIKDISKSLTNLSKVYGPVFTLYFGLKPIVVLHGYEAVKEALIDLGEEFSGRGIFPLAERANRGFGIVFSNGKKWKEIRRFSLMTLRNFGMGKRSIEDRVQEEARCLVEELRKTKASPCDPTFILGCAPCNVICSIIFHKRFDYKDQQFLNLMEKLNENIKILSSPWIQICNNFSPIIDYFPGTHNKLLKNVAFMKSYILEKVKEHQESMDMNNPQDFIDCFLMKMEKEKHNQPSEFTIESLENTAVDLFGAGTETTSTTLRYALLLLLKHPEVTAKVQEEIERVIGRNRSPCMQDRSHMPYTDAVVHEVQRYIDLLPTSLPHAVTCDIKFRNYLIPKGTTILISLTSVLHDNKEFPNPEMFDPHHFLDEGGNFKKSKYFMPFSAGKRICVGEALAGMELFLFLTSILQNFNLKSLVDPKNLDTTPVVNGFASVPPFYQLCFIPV
Sequence of 3',5'-cyclic-AMP phosphodiesterase 4B (Homo sapiens) (Q07343 whole entry, looked up): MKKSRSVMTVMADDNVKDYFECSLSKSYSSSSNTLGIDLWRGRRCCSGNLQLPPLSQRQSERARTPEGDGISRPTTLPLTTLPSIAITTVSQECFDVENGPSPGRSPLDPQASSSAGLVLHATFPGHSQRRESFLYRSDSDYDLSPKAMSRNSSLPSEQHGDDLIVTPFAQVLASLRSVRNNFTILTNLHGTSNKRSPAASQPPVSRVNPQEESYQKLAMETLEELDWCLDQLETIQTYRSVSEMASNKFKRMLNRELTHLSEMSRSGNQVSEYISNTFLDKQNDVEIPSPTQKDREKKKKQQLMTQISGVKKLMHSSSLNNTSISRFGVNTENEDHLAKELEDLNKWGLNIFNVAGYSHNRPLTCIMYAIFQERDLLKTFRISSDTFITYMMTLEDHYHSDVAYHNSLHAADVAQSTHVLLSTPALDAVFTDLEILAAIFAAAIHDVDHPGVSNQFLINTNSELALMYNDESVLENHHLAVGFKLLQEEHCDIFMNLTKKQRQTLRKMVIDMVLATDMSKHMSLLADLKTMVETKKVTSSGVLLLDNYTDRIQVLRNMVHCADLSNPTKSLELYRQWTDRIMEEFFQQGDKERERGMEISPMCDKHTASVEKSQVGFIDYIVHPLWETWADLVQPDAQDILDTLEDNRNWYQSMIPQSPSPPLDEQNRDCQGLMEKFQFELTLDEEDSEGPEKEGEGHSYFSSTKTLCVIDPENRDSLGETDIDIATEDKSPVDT
Sequence of Alpha-galactosidase (Coffea arabica) (Q42656 whole entry, looked up): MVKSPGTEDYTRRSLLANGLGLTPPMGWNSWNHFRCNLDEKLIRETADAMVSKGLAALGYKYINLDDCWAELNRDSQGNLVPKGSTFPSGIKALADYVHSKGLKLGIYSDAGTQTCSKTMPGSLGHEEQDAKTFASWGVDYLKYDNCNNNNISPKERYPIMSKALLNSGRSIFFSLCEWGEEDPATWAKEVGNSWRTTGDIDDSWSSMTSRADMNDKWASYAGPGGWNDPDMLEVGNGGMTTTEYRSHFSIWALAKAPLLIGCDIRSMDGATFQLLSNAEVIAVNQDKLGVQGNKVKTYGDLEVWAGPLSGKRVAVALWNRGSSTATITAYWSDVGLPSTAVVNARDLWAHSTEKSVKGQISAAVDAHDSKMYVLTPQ

CN1Cc2ccccc2[C@@H]2c3cccc4[nH]cc(c34)C[C@H]21
inactive: Potency [1] > 46 µM | Potency [2] > 46 µM | Potency [4] | Potency [5] | outcome [6] | outcome [7] | Potency [8]
active: Potency [3] 26.6 µM

O=C(NC1CCCCC1)c1cn(CCN2CCOCC2)c2cc(Cl)ccc2c1=O
inactive: Potency [4]

COC(=O)C1=C[C@H]([C@@H](C)[C@H](OC)c2ccccc2Br)[C@H]2[C@H]1c1ccccc1N2C
1.9 µM (active) and inactive: Potency [11]
inactive: outcome [9] | outcome [10] | outcome [12]

C[C@@H](Cc1ccc(OCC(=O)O)cc1)NC[C@H](O)c1cccc(Cl)c1
11.5%: max response ([31]; measured here: cell count channel max response)
active: Potency [20] 6.31 µM | Potency [22] 5.01 µM | Potency [24] 14.1 µM
8.85%: max response ([31]; measured here: lipid channel max response)
inactive: outcome [13] | Potency [14] | activity change, negative = inhibition [15] -11.2% | outcome [16] | Potency [1] > 46 µM | Potency [2] > 46 µM | outcome [17] | Potency [18] | outcome [19] | Potency [21] | outcome [23] | outcome [25] | outcome [26] | outcome [27] | outcome [28] | outcome [29] | outcome [30] | activity change, negative = inhibition ([31]; at 57.5 µM (top of the series)) -1.87% | Potency [32] | Potency [3]

COC(=O)[C@@H]1[C@@H](c2ccccc2)[C@H]2C(=O)c3c(OC)cc(OC)cc3O[C@@]12c1ccc(OC)cc1
inactive: outcome [9] | Potency [11] | outcome [12]

C(=C/c1ccccc1)/CN1CCN(CCOC(c2ccccc2)c2ccccc2)CC1
active: Potency [14] 20 µM | Potency [20] 5.01 µM | Potency [33] 5.01 µM
inactive: Potency [1] > 46 µM | Potency [2] > 46 µM | outcome [17] | Potency [3] | Potency [5] | outcome [6] | Potency [8]

CCC[C@]12CCN3C(=O)N[C@@H](c4ccccc4)[C@](C(=O)OCC)(C1)[C@H]32
inactive: outcome [9] | outcome [10] | Potency [11] | outcome [12]

CCOC(=O)[C@]12C[C@@H]3CCN(C(=O)N(C(C)=O)[C@@H]1c1ccccc1)[C@@H]32
inactive: outcome [9] | outcome [10] | Potency [11] | outcome [12]
